Screening results (PubChem)
Shn3 3UTR inh – inhibitors of Schnurri-3 3'UTR reporter in osteoblasts; 0.52% of 360,000 active; AID 588674; inhibition, % at 12.5 µM; Clone20 osteoblast Shn3 3'UTR firefly luciferase, 24 h;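 active = mean inhibition of at least 75% with every replicate also reaching 75%; inconclusive = mean inhibition at least 75% but some replicate below; inactive = mean inhibition below 75%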
PAX8 inh HTS – PAX8 transcriptional activity inhibition. inhibition, % at 12.6 µM. RMG-I TPO-luciferase reporter, SteadyGlo, 24 h. 1.2% of 360,000 active;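 active = mean replicate inhibition at least 60% with every replicate also reaching 60%; inconclusive = only one of the two criteria is met; inactive = mean below 60% and not all replicates reaching 60%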;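 note: luciferase light reporting Pax8 driven TPO promoter activity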
LGR2 inh – Drosophila LGR2 receptor signaling inhibition; 0.35% of 380,000 active; HEK293 LGR2, CRE-luciferase, bursicon-stimulated, 4 h; inhibition, % at 9.99 µM;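 active = drop in luminescence signal, shown as inhibition above about 50% in the replicate tests, limit read from the data, passing the limit was not always enough; inconclusive = probably only some replicates passing the limit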;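 note: agonist challenge used bursicon conditioned medium at about half maximal strength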
MITF TRPM1 inh – reduces MITF-dependent TRPM1 promoter luciferase signal | inhibition, % at 12.5 µM | 0.83% of 330,000 active | AID 488899 | SK-MEL-5 TRPM1 promoter luciferase, 24 h;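 active = mean inhibition across replicates of 60% or more, whatever share of single replicates reaches that level; inconclusive = some that reach 60%, reason not given; inactive = mean inhibition across replicates below 60%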
EWS-Fli inh – EWS/Fli transcriptional activity inhibition. A673 NR0B1-luciferase reporter, viability-normalised. inhibition, % at 12.6 µM. 0.67% of 350,000 active;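 active = mean inhibition of at least 50% after viability correction, with every replicate also passing that limit; inconclusive = mean reaches 50% but only one of two replicates passes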;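 note: firefly luciferase signal divided by Alamar Blue viability fluorescence both relative to DMSO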
EBV LMP1 NFkB – inhibitors of Epstein-Barr LMP1-induced NF-kappaB reporter. LMP1-induced NF-kappaB luciferase reporter cells, luminescence. inhibition, % at 12.5 µM. 0.69% of 350,000 active. AID 504558; in the data active = inhibition above about 41%; inconclusive = no clear call, values can overlap the other calls
A number is an active result; - = inactive; ? = inconclusive; . = not tested or not shown; ! = not active in a repeat. In the library only some 2.2% were active in any assay of this set; here they are far more common.

SMILES | Shn3 3UTR inh | PAX8 inh HTS | LGR2 inh | MITF TRPM1 inh | EWS-Fli inh | EBV LMP1 NFkB
CC(=NNc1cc(C)c2cc(C)ccc2n1)c1ccccn1 | . | 69 | - | . | - | .
CN(C)CC(=O)N1CCCCN2[C@H](C1)[C@@H](c1ccc(/C=C/c3ccccc3)cc1)[C@@H]2CO | . | - | - | . | - | .
O=C(Nc1cccc(/C=C/c2nc3ccccc3c(=O)[nH]2)c1)c1ccccc1Cl | - | - | - | - | - | -
C[C@H](CO)N1C[C@H](C)[C@@H](CN(C)CC2CCCCC2)Oc2ccc(NC(=O)Nc3ccc4c(c3)OCO4)cc2CC1=O | . | 90 | - | . | - | .
O=C1c2ccccc2C(=O)C12OC2c1ccc(Cl)cc1Cl (stereo unspecified) | 95 | . | - | ? | - | -
Oc1ccc(N=Cc2ccc(-c3cccs3)s2)cc1 | - | . | 59 | - | . | 82
COc1ccc(C(=O)Nc2cccc(/C=C/c3nc4ccccc4c(=O)[nH]3)c2)cc1 | - | 64 | - | - | - | -
CN(C)c1ccc(-c2nc3cc(N)ccc3o2)cc1 | - | - | ? | - | 65 | -
Cc1c(C(=O)Nc2cccc(C(F)(F)F)c2)oc2ccc(S(=O)(=O)N3CCOCC3)cc12 | 88 | . | - | - | - | -
COc1ccc(NC(=O)Nc2nc3ccccc3s2)cc1 | - | - | - | - | - | -
COc1ccc(C(C)NCCC(c2ccc(OC(C)C)cc2)c2ccccc2OC)cc1 (stereo unspecified) | - | - | 99 | 92 | ? | -
CO[C@@H]1CN(C)C(=O)c2cc(NS(C)(=O)=O)ccc2OC[C@H](C)N(Cc2ccccn2)C[C@@H]1C | . | . | - | . | - | .
CC(=NNC(=S)N1CCN(C2CCCCCC2)CC1)c1ccccn1 | 93 | 94 | - | 83 | - | -
Cc1nnc(NC(=O)CSc2nnc(Cc3cccn3C)n2CCc2ccccc2)s1 | - | . | - | - | - | 66
COc1cccc(/C=N/NC(=O)c2cc3cc([N+](=O)[O-])ccc3s2)c1O | 91 | - | - | 77 | - | 64
CO[C@@H]1CN(C)C(=O)c2ccc(NC(=O)Nc3c(C)noc3C)cc2OC[C@H](C)N(C)C[C@@H]1C | . | . | - | . | - | .
COc1cccc(CN(C)C[C@@H]2OCc3ccccc3-c3c(n(C)c4ccccc34)C(=O)N([C@H](C)CO)C[C@@H]2C)c1 | . | - | - | . | - | .
CC1=C/C(=C(/c2cc(C)c(O)c(Br)c2)c2ccccc2S(=O)(=O)O)C=C(Br)C1=O | - | 77 | - | - | - | -
O=C(C[C@H]1CC[C@@H]2[C@H](COC[C@H](O)CN2C(=O)Nc2ccc(Cl)c(Cl)c2)O1)NCc1ccc(Cl)cc1 | . | - | - | . | - | .
COCCNC(=O)C/C(C)=N/NC(=O)C(=O)NC1CCCCC1 | - | 101 | - | - | - | -
Cc1cc(OCc2nc(N)nc(N)c2-c2ccc(Cl)c(Cl)c2)ccc1[N+](=O)[O-] | - | - | - | - | 63 | -
Nc1ccc(O)c2c1C(=O)c1ccccc1C2=O | - | . | . | - | - | -
COc1ccc2c3c([nH]c2c1)[C@@H](CO)N(Cc1ccc(F)cc1)CC31CN(C(=O)NC(C)C)C1 | . | . | - | . | - | .
C[C@H](CO)N1C[C@H](C)[C@H](CN(C)Cc2ccc(-c3ccccc3)cc2)Oc2c(NC(=O)C3CCCCC3)cccc2C1=O | . | . | - | . | - | .
CCC(=O)Nc1ccc(C(=O)Cn2ncc(Cl)c(Cl)c2=O)cc1 | . | 78 | - | ? | - | -
SMILES | Shn3 3UTR inh | PAX8 inh HTS | LGR2 inh | MITF TRPM1 inh | EWS-Fli inh | EBV LMP1 NFkB
O=C(C[C@H]1CC[C@@H]2[C@H](COC[C@H](O)CN2Cc2nccs2)O1)NCc1ccccc1 | . | - | - | . | - | .
COC(=O)C1=C(C(=O)OC)[C@]2([C@@H]3CC=CCN[C@@H](Cc4ccccc4)C(=O)N3Cc3ccccc3)C=C[C@H]1O2 | - | - | - | - | - | -
COC1(OC)N=C(N)C2(C#N)C(c3ccccc3)NC(C)=CC12C#N (stereo unspecified) | - | . | . | - | . | -
O=C(/C=C/c1ccccc1[N+](=O)[O-])c1ccccc1Br | - | 77.6 | ? | - | 54.4 | -
O=C(Nc1ccccc1F)N1CCCCN2[C@@H](CO)[C@@H](c3ccc(/C=C/c4ccccc4)cc3)[C@@H]2C1 | . | 76 | - | . | - | .
N#C/C(=C\c1ccc(N2CCOCC2)o1)c1nc2ccccc2[nH]1 | - | . | . | - | . | -
